PubChem BioAssay (EPA / NIEHS)
Activity calls are given as the source filed them. How the source made its calls: active means hit-call score of the fitted dose curve at least 0.9, where 1 is the maximum; inactive means score below 0.9.

Assays:
[1] = ATG_CRE_CIS: Attagene CIS-FACTORIAL HepG2 Assay for human cAMP Responsive Element (CRE) binding protein 3 (AID 2282926); details: HepG2 CRE cis-reporter, Attagene multiplexed mRNA; actives raise or lower the signal
Outline: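 Multiplexed transcription-unit reporters transfected into HepG2; 24 h dosing; RT-PCR/capillary electrophoresis fluorescence read-out; bidirectional fit vs DMSO.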

[2] = target: CCAAT/enhancer-binding protein beta (Homo sapiens) (UniProt P17676); assay: ATG_C_EBP_CIS: Attagene CIS-FACTORIAL HepG2 Assay for human CCAAT/Enhancer Binding Protein (C/EBP) beta (AID 2282927); details: HepG2 Attagene cis-factorial transcription factor reporter; actives raise or lower the signal
Outline: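 Endogenous C/EBPb-driven reporter transcripts measured in transfected human HepG2 cells at 24 h via RT-PCR and capillary electrophoresis of labelled fragments. Activity fitted in both directions relative to DMSO baseline.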

[3] = ATG_CMV_CIS: Attagene CIS-FACTORIAL HepG2 Assay for human CMV (Internal Marker) (AID 2282928); details: HepG2 CMV promoter reporter, transcription factor profiling; actives raise or lower the signal;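 further: endpoint acts as a background internal control marker rather than a target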
Outline: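 Endogenous transcription factor activity read in HepG2 via transfected cis-promoter reporter units. After 24 h dosing, reporter mRNA measured by RT-PCR/capillary electrophoresis; gain or loss of signal fit relative to DMSO.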

[4] = ATG_DR4_LXR_CIS: Attagene CIS-FACTORIAL HepG2 Assay for human Liver X Receptor (LXR), DR4 submotif (AID 2282929); details: HepG2 Attagene DR4 cis-reporter, mRNA transcription; actives raise or lower the signal
Outline: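 DR4 cis-reporter in HepG2, 24 h exposure. Detection: RT-PCR, 6-FAM labelling, CE fragment analysis. Endpoint fitted bidirectionally, DMSO = baseline.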

[5] = target: Aryl hydrocarbon receptor (Homo sapiens) (UniProt P35869); assay: ATG_Ahr_CIS: Attagene CIS-FACTORIAL HepG2 Assay for human Aryl Hydrocarbon Receptor (Ahr) (AID 2282930); details: HepG2 AhR cis-factorial reporter transcription; actives raise or lower the signal
Outline: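 Reporter mRNA levels, quantified by RT-PCR and fluorescent capillary electrophoresis, reflect endogenous AhR transcriptional activity in HepG2 cells carrying transfected cis-promoter reporter constructs. Readout at 24 h post-dose; gain or loss fitted against DMSO baseline.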

[6] = ATG_AP_1_CIS: Attagene CIS-FACTORIAL HepG2 Assay for human Activator Protein 1 (AP-1) (AID 2282931); details: HepG2 Attagene cis-factorial AP-1 reporter mRNA; actives raise or lower the signal
Outline: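 Cis-regulated reporter units transiently expressed in HepG2 report endogenous transcription-factor activity. Signal: reporter mRNA at 24 h, via RT-PCR and fluorescent capillary electrophoresis. Endpoint derived by bidirectional fitting, DMSO as negative control.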

[7] = ATG_AP_2_CIS: Attagene CIS-FACTORIAL HepG2 Assay for human Activator Protein 2 (AP-2) (AID 2282932); details: HepG2 AP-2 cis-reporter, Attagene transcription factor profiling; actives raise or lower the signal
Outline: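 HepG2, transient MRTU transfection, cis-regulated reporters; 24 h compound exposure; RNA isolated, RT-PCR, 6-FAM labelling, HpaI digest, CE fluorescence. DMSO = negative control/baseline, bidirectional fit.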

[8] = ATG_BRE_CIS: Attagene CIS-FACTORIAL HepG2 Assay for human Bone Morphogenetic Protein (BMP) Response Element (BRE) (AID 2282933); details: HepG2 BMP response element reporter, Attagene transcription factor profiling; actives raise or lower the signal
Outline: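 Endogenous transcription factor activity read in transiently transfected HepG2 cells after 24 h chemical exposure. Bidirectional curve fitting against DMSO; readout is reporter transcript level by RT-PCR with capillary electrophoresis of labelled products.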

[9] = target: Transcription factor E2F1 (Homo sapiens) (UniProt Q01094); assay: ATG_E2F_CIS: Attagene CIS-FACTORIAL HepG2 Assay for human E2F Transcription Factor 1 (AID 2282935); details: HepG2 Attagene cis-reporter, E2F reporter RNA transcripts; actives raise or lower the signal
Outline: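 Cis-element reporter mRNA induction in transiently transfected HepG2, 24 h exposure. Activity fitted in both directions relative to DMSO negative control.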

[10] = ATG_M_61_CIS: Attagene CIS-FACTORIAL HepG2 Assay for M61 Transcription Factor (Internal Marker) (AID 2282937); details: HepG2 Attagene CIS-FACTORIAL M61 internal marker reporter; actives raise or lower the signal
Outline: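 Background-control endpoint: HepG2 cells with cis-regulated reporter constructs, 24 h exposure, reporter mRNA detected via fluorescent primer extension and capillary electrophoresis; values from bidirectional fitting with DMSO baseline.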

[11] = ATG_EGR_CIS: Attagene CIS-FACTORIAL HepG2 Assay for human Early Growth Response 1 (EGR1) (AID 2282938); details: HepG2 Attagene CIS-FACTORIAL EGR reporter mRNA; actives raise or lower the signal
Outline: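 Endpoint derived by bidirectional fitting versus DMSO vehicle. Method: cis-promoter reporter units transfected into HepG2, 24 h dosing, RNA isolation, RT-PCR with 6-FAM primer extension and HpaI digestion, then capillary electrophoresis fluorescence detection.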

[12] = ATG_M_19_CIS: Attagene CIS-FACTORIAL HepG2 Assay for M19 Transcription Factor (Internal Marker) (AID 2282939); details: HepG2 Attagene CIS-FACTORIAL M19 internal marker reporter; actives raise or lower the signal
Outline: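 Internal marker readout, fitted in both directions against DMSO, from HepG2 cells carrying transfected cis-element reporter constructs; RT-PCR and capillary electrophoresis of reporter mRNA after 24 h exposure.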

[13] = ATG_Ets_CIS: Attagene CIS-FACTORIAL HepG2 Assay for human Erythroblast Transformation Specific (ETS) (AID 2282941); details: HepG2 ETS cis-reporter transcription, actives raise or lower the signal
Outline: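 Steps: transfect HepG2 with multiple reporter units; treat compound 24 h; isolate RNA, DNase-treat, reverse-transcribe; PCR-amplify, label with 6-FAM, digest with HpaI; separate by capillary electrophoresis. Activity fitted both directions versus DMSO.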

[14] = target: Hepatocyte nuclear factor 3-beta (Homo sapiens) (UniProt Q9Y261); assay: ATG_FoxA2_CIS: Attagene CIS-FACTORIAL HepG2 Assay for human Forkhead box A2 (FOXA2) (AID 2282942); details: HepG2 cis-reporter transcription factor activity, 24 h; actives raise or lower the signal
Outline: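 Measured: reporter mRNA induction or loss in HepG2 transiently carrying multiple cis-regulated reporter units, 24 h after dosing. Quantified by RT-PCR plus capillary electrophoresis, normalised to DMSO.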

[15] = ATG_FoxO_CIS: Attagene CIS-FACTORIAL HepG2 Assay for human Forkhead box O (FoxO) (AID 2282943); details: HepG2 Attagene cis-reporter, FoxO element, mRNA; actives raise or lower the signal
Outline: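 Endogenous transcription factor activity read from multiplexed cis-promoter reporter transcripts in transiently transfected HepG2, 24 h after dosing. Reporter RNA measured via RT-PCR plus capillary electrophoresis of FAM-labeled products; gain or loss relative to DMSO.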

[16] = ATG_GATA_CIS: Attagene CIS-FACTORIAL HepG2 Assay for human GATA Binding Protein (AID 2282944); details: HepG2 GATA cis-element reporter, Attagene multiplex mRNA; actives raise or lower the signal
Outline: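 Reporter transcripts from a GATA cis-regulated unit, among multiplexed reporters in transfected HepG2 cells, were measured by RT-PCR with capillary electrophoresis after 24 h dosing. Induction or loss scored relative to DMSO.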

[17] = ATG_E_Box_CIS: Attagene CIS-FACTORIAL HepG2 Assay for human Enhancer Box (E-box) (AID 2282936); details: HepG2 E-box cis-reporter transcription, actives raise or lower the signal
Outline: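 Cells: HepG2 (human liver), transient MRTU transfection. Exposure 24 h. RNA → oligo(dT) RT → PCR → 6-FAM label → HpaI → CE. Activity fitted both directions relative to DMSO.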

[18] = ATG_ERE_CIS: Attagene CIS-FACTORIAL HepG2 Assay for Estrogen Response Element (ERE) (AID 2282940); details: HepG2 ERE cis-reporter, Attagene RNA transcript; actives raise or lower the signal
Outline: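 After 24 h compound treatment, RNA from transfected HepG2 cells was reverse-transcribed, reporter cDNA PCR-amplified, FAM-labelled, HpaI-cut and resolved by capillary electrophoresis. ERE-driven cis reporter transcripts reflect endogenous factors; gain or loss scored against DMSO.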

Measured: AC50

CCAAT/enhancer-binding protein beta (Homo sapiens), sequence (P17676 whole entry, looked up, the tested form may be a part): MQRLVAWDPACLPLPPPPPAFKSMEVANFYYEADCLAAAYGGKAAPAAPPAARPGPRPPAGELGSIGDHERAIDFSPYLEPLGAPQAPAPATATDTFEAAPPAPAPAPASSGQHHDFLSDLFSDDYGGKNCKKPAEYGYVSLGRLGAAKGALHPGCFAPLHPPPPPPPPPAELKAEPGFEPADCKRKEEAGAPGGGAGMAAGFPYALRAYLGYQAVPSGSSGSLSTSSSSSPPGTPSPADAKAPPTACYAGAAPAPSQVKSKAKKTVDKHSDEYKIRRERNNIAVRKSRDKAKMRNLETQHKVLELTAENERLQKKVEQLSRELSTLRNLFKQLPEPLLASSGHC
Aryl hydrocarbon receptor (Homo sapiens), sequence (P35869 whole entry, looked up): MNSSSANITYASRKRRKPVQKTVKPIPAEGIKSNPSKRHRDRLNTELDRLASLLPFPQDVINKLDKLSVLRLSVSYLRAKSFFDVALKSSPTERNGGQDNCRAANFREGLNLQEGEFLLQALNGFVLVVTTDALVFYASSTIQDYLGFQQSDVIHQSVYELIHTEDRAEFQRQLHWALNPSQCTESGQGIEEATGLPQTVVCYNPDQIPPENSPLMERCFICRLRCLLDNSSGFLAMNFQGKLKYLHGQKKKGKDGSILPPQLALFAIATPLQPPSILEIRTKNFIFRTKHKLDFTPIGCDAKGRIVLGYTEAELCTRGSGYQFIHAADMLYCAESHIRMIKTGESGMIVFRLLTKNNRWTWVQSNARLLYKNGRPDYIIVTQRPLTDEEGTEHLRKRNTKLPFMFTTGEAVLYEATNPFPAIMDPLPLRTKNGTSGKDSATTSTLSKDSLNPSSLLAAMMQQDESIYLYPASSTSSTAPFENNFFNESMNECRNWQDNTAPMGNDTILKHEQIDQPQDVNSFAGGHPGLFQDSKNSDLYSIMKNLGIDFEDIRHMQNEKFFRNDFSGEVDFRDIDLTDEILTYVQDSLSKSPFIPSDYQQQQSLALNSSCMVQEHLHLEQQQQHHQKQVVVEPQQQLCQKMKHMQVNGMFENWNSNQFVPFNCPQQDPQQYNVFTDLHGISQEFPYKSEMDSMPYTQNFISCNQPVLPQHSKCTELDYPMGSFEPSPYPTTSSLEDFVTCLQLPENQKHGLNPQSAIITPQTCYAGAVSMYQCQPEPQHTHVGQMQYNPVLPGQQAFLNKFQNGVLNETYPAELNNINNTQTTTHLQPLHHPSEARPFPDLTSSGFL
Transcription factor E2F1 (Homo sapiens), sequence (Q01094 whole entry, looked up): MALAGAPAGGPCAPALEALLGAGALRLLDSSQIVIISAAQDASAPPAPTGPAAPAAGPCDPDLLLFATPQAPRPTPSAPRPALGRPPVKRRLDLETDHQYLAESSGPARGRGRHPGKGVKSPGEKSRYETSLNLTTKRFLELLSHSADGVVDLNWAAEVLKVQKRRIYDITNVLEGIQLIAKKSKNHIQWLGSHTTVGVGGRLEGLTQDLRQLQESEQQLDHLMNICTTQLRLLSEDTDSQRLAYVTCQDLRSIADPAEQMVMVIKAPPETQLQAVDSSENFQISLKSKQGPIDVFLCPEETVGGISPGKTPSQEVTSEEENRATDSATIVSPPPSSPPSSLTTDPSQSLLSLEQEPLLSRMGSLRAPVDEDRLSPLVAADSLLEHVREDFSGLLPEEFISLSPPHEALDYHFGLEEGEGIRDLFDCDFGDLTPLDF
Hepatocyte nuclear factor 3-beta (Homo sapiens), sequence (Q9Y261 whole entry, looked up): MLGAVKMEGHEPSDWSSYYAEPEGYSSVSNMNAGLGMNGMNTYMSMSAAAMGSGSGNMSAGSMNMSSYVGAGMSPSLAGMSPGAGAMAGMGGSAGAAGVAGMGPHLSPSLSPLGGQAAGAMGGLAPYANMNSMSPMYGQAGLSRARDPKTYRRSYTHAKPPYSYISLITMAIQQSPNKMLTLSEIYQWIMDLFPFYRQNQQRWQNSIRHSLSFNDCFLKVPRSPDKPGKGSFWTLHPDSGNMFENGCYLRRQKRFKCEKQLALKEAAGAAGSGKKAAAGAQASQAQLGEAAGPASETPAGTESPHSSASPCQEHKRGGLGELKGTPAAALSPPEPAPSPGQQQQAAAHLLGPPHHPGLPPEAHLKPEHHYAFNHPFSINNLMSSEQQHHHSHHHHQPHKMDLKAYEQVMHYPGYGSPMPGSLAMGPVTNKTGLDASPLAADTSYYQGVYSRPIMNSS

CCCCCCOC(C)=O
inactive: [1] | [2] | [3] | [4] | [5] | [6] | [7] | [8] | [9] | [10] | [11] | [12] | [13] | [14] | [15] | [16]

C=CC(=O)OCCCCCC
inactive: [1] | [2] | [3] | [4] | [5] | [6] | [7] | [8] | [9] | [17] | [10] | [11] | [12] | [13] | [14] | [15] | [16]

C[C@H](CCC(=O)O)[C@H]1CC[C@H]2[C@@H]3CC[C@@H]4C[C@H](O)CC[C@]4(C)[C@H]3CC[C@]12C
inactive: [1] | [3] | [6] | [10] | [18] | [15]
active: [2] 62.7 µM | [4] 29.4 µM | [5] 62.7 µM | [7] 168 µM | [8] 165 µM | [9] 25.3 µM | [11] 25.2 µM | [12] 169 µM | [14] 170 µM

NC(=O)c1cccnc1
inactive: [1] | [2] | [3] | [4] | [6] | [7] | [8] | [9] | [17] | [10] | [11] | [12] | [13] | [14] | [15] | [16]
active: [5] 29 µM

O=C1OCc2ccccc21
inactive: [1] | [2] | [3] | [4] | [5] | [6] | [7] | [8] | [9] | [10] | [11] | [12] | [18] | [13] | [14] | [15] | [16]
